Assay results taken from PubChem BioAssay (Tox21).
Inconclusive results are not listed. Unmarked numbers belong to inactive results. Calls come from the whole dose curve; as a rule, active = well fitted activation curve with a large enough effect in the signal ratio in the repeat runs, with a control signal flat (not every such curve was filed as active); inconclusive = weak or mixed curves; inactive = flat fitted curve, though single readings scatter; the % refers to the signal ratio.

Assay: qHTS assay for small molecule activators of the heat shock response signaling pathway (AID 743210)
Details: HeLa HSE-bla reporter, beta-lactamase ratio, 5 h; series mostly up to 62.6 µM; activation: at the top concentration
Text: U.S. Tox21 Program National Center for Advancing Translational Sciences [NCATS] NIH Chemical Genomics Center [NCGC] U.S. Environmental Protection Agency [EPA] National Institutes of Environmental Health Sciences [NIEHS] National Toxicology Program [NTP] U.S. Food and Drug Administration [FDA] Tox21 Assay Overview: Various chemicals, environmental and physiological stress conditions may lead to the activation of heat shock response/ unfolded protein response (HSR/UPR). There are three heat shock transcription factors (HSFs) (HSF-1, -2, and -4) mediating transcriptional regulation of the human HSR. To identify the compounds that activate HSR signaling, HSE-bla HeLa cell line (Invitrogen, Carlsbad, CA, USA) containing a beta-lactamase reporter gene under the control of the heat shock response elements was used to screen the Tox21 10K compound library.
Tox21 Assay Protocol Summary: The CellSensor HSE-bla HeLa cells (Invitrogen, Carlsbad, CA, USA) were dispensed at 1500 cells/6uL/well into 1536-well black wall/clear bottom plates using a Multidrop combi (Thermo Fisher Scientific, Waltham, MA) dispenser. After the assay plates were incubated at 37 C and 5% CO2 overnight, 23 nL of compounds dissolved in DMSO, positive controls or DMSO only was transferred to the assay plate by a Pintool station (Kalypsys, San Diego, CA). The plates were incubated at 37 C for 5 h. After 1 uL of LiveBLAzerTM B/G FRET substrate was added using a Flying Reagent Dispenser (Beckman Coulter, Indianapolis, IN, USA), the plates were incubated at room temperature for 2.5 h, and fluorescence intensity was measured by an Envision plate reader (PerkinElmer, Shelton, CT).
% is set by controls: 0 for no effect and ±100 for the full control effect.

SMILES | activation
C=C(C)CN(CC)c1c([N+](=O)[O-])cc(C(F)(F)F)cc1[N+](=O)[O-] | -1.82%
O=C(Cc1ccccc1)OCc1ccccc1 | 0.7% [at 81.1 µM]
C[C@]12CC[C@H]3[C@@H](CCC4=CC(=O)CC[C@@]43C)[C@@H]1CC[C@@H]2C(=O)O | -1.19%
CC1(C)CON(Cc2ccccc2Cl)C1=O | 6.25%
CC(C)[N+](=O)[O-] | -0.803%
CCOC(=O)C1(c2ccccc2)CCN(CCc2ccc(N)cc2)CC1 | -0.525%
Nc1cc2c3c(c1)C(c1ccccc1)=N[C@@H](NC(=O)c1cccnc1)C(=O)N3CC2 | 0.748%
NC(=O)O | -1.49%
CCCCc1c(C)nc(NCC)[nH]c1=O | -0.738%
CCCCOC(=O)c1ccccc1C(=O)O | -1.46%
O=NN1CCN(N=O)CC1 | -0.0245%
CCCCOP(=O)(O)OCCCC | -0.502%
O=C(CCN1CC1)OCC(CO)(COC(=O)CCN1CC1)COC(=O)CCN1CC1 | -0.135%
Clc1cccc(N2CCNCC2)c1 | -0.408%
ClCCOCOCCCl | -1.76% [at 81.1 µM]
N#CCCC#N | -0.381%
O=C1c2ccccc2C(=O)c2ccccc21 | 0.4% [at 29.1 µM]
O=C1CN2CCOC2(c2ccccc2Cl)c2cc(Cl)ccc2N1 (stereo not given) | -0.446%
N#CC(CCc1ccc(Cl)cc1)(Cn1cncn1)c1ccccc1 (stereo not given) | -0.72%
CC(CCc1ccccc1)NC(C)C(O)c1ccc(O)cc1 (stereo not given) | 0.913%

SMILES | activation
CCOP(=S)(OCC)Oc1cc(-c2ccccc2)on1 | 1.86%
OCCSCSCCO | -0.0286%
O=P(O)(Oc1ccccc1)Oc1ccccc1 | -0.0072%
O=[N+]([O-])c1cc(Cl)c(Cl)c(Cl)c1 | -0.124%
Cc1cnc[nH]1 | -0.195%
COP(=S)(OC)Oc1ccc(S(N)(=O)=O)cc1 | -0.792%
COC(=O)C1=CCCN(C)C1 | -0.375%
O=C(Oc1ccc(Br)cc1)N1CCN2CCC1CC2 | -0.689%
CCCSC(=O)N(CCC)CCC | 0.469%
CC1CN1P(=O)(N1CC1C)N1CC1C (stereo not given) | -0.483%
Nc1cnn(-c2ccccc2)c(=O)c1Cl | -1.77%
C[N+](=O)[O-] | 0.174%
COc1ncc(F)c2nc(S(=O)(=O)Nc3c(F)cccc3F)nn12 | -0.535%
CCOP(=S)(OCC)SCSc1ccc(Cl)cc1 | -0.559%
Oc1c(Cl)cccc1Cl | -0.744%
Cc1cc(C)c(C(=O)P(=O)(C(=O)c2c(C)cc(C)cc2C)c2ccccc2)c(C)c1 | 0.0227%
CCC1(c2ccccc2)C(=O)NC(=O)NC1=O | -1.33% [at 81.1 µM]
CCOC(=O)C(c1c(O)c2ccccc2oc1=O)c1c(O)c2ccccc2oc1=O | 3.1%
CC1COC2(c3ccccc3Cl)c3cc(Cl)ccc3NC(=O)CN12 (stereo not given) | -0.6%
O=C1OC(=O)C2C1C1(Cl)C(Cl)=C(Cl)C2(Cl)C1(Cl)Cl (stereo not given) | -0.0248% [at 81.1 µM]
